Experimental data reported in ChEMBL document CHEMBL4513216, “Probing the Open Global Health Chemical Diversity Library for Multistage-Active Starting Points for Next-Generation Antimalarials” (ACS Infect Dis, 2020).
The campaign covered roughly 69,000 compounds. About 8,600 (12%) showed an effect of 50% or more. The full list was thinned out, with strong results kept by preference.

Test system: Plasmodium berghei
Experiment: Screen against P. berghei liver stage (PbLuc), transformed with Luciferase, at 10uM
Format: functional, HepG2
Conditions: tested at 10 uM

Compound	INHIBITION [%]
Cc1cc(C)c2nc(C)cc(C(=O)N3CC(O)CO3)c2c1 (stereo not given)	22.6
COc1cc(OC)cc(C(=O)Nc2ncnc3c2CCC3)c1	52.4
CC(C)(C)C(CCO)NC(=O)Nc1ccncc1 (stereo not given)	60.2
Fc1ccc(CN2CCCC(c3cc4ncccc4[nH]3)C2)cc1 (stereo not given)	85.65
N#Cc1cccc(OCCN2CCCC2C(=O)N2CCSCC2)c1 (stereo not given)	55.3
CC(C)Cn1ncc(C(=O)O)c1C1CC1	14.3
Cc1nnc(-c2cccc(N3CCC(NC(C)CC(C)C)CC3)c2)s1 (stereo not given)	62.4
Cc1cc(C)cc(CN2C[C@@H]3OCCN(CC(=O)N(C)C)[C@@H]3C2)c1	66.6
CCc1ccc(CN2CCc3ncnc(N4CCOCC4)c3CC2)o1	12.7
O=S(=O)(NCc1ccccc1)Nc1ccc(-n2cncn2)cc1	35
Cc1n[nH]c(C)c1Sc1ccccc1NC(=O)N1CCN(C)CC1	61.2
Cc1[nH]ncc1CCCNC(=O)Nc1ccc(F)cc1	78.2
Cc1nc(S(=O)(=O)N2CCSCC2)cn1C	-50.7
O=C1NCCCc2[nH]c(Cc3cccc(Cl)c3)nc21	32
CCc1ccsc1C(=O)N1CCCN(Cc2cnn(CC)c2)CC1	58.5
CCC(=O)N1CCC(c2nc3c(c(NC)n2)CN(C)CC3)C1 (stereo not given)	-22.6
CCOc1ccc(NCc2cnc(N3CCN(C)CC3)nc2)cn1	-15.7
c1cc(-c2cnccn2)cc(-c2ccn(CCCN3CCCCC3)n2)c1	26.9
CNC(=O)COc1cccc(CNC(=O)c2c(C)noc2C(C)C)c1	37.4
COC1CCCN(C(=O)NCC(F)F)C1 (stereo not given)	26.4
O=C(CSc1ccccc1F)NS(=O)(=O)c1ccc2c(c1)OCCO2	40.9
Cc1cc(C)c(CN2CCCC23Cc2ccccc2CNC3=O)c(C)c1 (stereo not given)	68.9

Compound	INHIBITION [%]
CCC(NS(=O)(=O)c1ccc(C(=O)NC2CC2)cc1)c1cnn(C)c1 (stereo not given)	-10.1
COCC(=O)N1CC[C@@H]2O[C@@H](COCc3csc(C)n3)CC[C@@H]21	27.3
CCc1nnc(N[C@H](C)c2cccc(OC)c2)o1	8.48
CC1COCCN1C(=O)Nc1cnc2c(cnn2C(C)C)c1 (stereo not given)	-27.9
c1ccc(CN2CCC3(COCc4cnc(NCC5CC5)nc43)C2)cc1 (stereo not given)	43.9
O=C(c1cnccn1)N1CCC(Cc2cnc3[nH]ccc3c2)CC1	17.1
O=C(c1cc(Br)ccc1Cl)N1CCN(Cc2ccco2)CC1	36.9
Cc1ncsc1C(=O)NCc1ccc(-c2n[nH]cc2C(=O)N(C)C)cc1	-3.05
Cn1cc(CN2C[C@@H]3OCCN(c4ncccn4)[C@@H]3C2)cn1	83.5
CCOCC1CN(Cc2ccc(F)cc2)Cc2nn(C)cc21 (stereo not given)	41.6
CCCn1cc(-c2cc(-c3ccoc3)c(C#N)c(N)n2)c(C)n1	-24
Cc1cc(C)c(CNC(=O)NCCNc2ccccn2)c(=O)[nH]1	46.1
CCOCC1CN(C(=O)c2cnoc2C)Cc2cn(CC3CC3)nc21 (stereo not given)	-50.8
O=C(NCCc1ccccn1)[C@@H]1CC[C@@H]2[C@@H](CCN2Cc2ccoc2)O1	59.9
NC(=O)CNC(=O)c1ccc(CNCc2ccc(F)cc2F)cc1	54.5
OCc1ccc(-c2c(-c3ccccc3)ncn2CCN2CCOCC2)o1	53.3
CN(C)c1cc(C(=O)N2CCCN(c3cccnn3)CC2)ccn1	38.7
CC(=O)N(Cc1noc(C)n1)C1CCN(CC2(O)CCCCC2)C1 (stereo not given)	33.7
Cc1cc(C)n(CCCN(C)c2cc(C3CC3)ncn2)n1	8.7
CO[C@@H]1CCN(C(=O)c2ccsc2)[C@@H]2CN(CC3CC3)C[C@@H]21	-19.6
Cc1cccc(CC(=O)NS(=O)(=O)c2ccc(F)c(F)c2)c1	23.5
Cc1cc(NC(=O)NCc2cccnc2OC(C)C)no1	31.2

Compound	INHIBITION [%]
O=C(CCn1cnc2cc(F)c(F)cc21)N1CCN2CCCCC2C1 (stereo not given)	23.4
CNC(=O)c1ccc(C2CN(C(=O)c3c[nH]nc3C)CCO2)nc1 (stereo not given)	-20.2
CN1CCN(c2nsc(-c3cccnc3)c2C#N)CC1	62.3
NCc1ccccc1Sc1ccc(O)cc1	39.4
CN1CCC(Oc2ccc(-n3ccnc3-c3ccncc3)cc2)CC1	49.4
CN1CCN(c2ccc(F)cc2NC(=O)NCC[S+](C)[O-])CC1 (stereo not given)	-33
Cc1cc(C)n(CC2CCCN2C(=O)c2cccc3c2OCCO3)n1 (stereo not given)	10.85
COCc1n[nH]c2c1CN(Cc1ccccn1)C2	47.5
c1cncc(CN2CCc3c(CNc4nccs4)n[nH]c3C2)c1	33
O=C(O)c1ccc(CN2CCC(c3ccnc4ccnn34)CC2)cc1	13.5
CC(CCc1ccccc1F)C(=O)NS(=O)(=O)CC1CC1 (stereo not given)	10.6
CC(C)N1CCCC2(CCN(Cc3nncn3C(C)C)C2)C1=O (stereo not given)	-27.4
O=C(NCCCc1ccco1)c1cnc(N2CCOCC2)nc1	-18.8
COc1cccc(-c2n[nH]cc2C(=O)NC(C)CC(=O)O)c1 (stereo not given)	42.3
CCc1cc(C(=O)N2CCCC(c3cc(=O)nc4n3CCC4)C2)no1 (stereo not given)	-35.5
COc1ccc(Cn2cc(C(=O)N(C)Cc3cnccn3)nn2)cc1	21.5
CCn1nnc2c1C(COC)CN(C(=O)COc1ccccc1)C2 (stereo not given)	-12.2
Cc1cc(C(=O)N2CC[C@@]3(O)CCN(C(=O)N4CCCC4)C[C@H]3C2)no1	1.74
O=c1cc(N2CCNCC2)cnn1CCCn1cccn1	49.9
CC(c1ccco1)N(C(=O)c1cc2c([nH]c1=O)CCCC2=O)C1CC1 (stereo not given)	-65.3
Cc1cc(C)n(CC(C)Nc2nc(C)nc3c2CCNC3)n1 (stereo not given)	-9.18
CS(=O)(=O)CCNC1CCCN(Cc2noc(C3CC3)n2)C1 (stereo not given)	40.4

Compound	INHIBITION [%]
CCOc1cccc(CNc2cnn(CC(C)C)c2CC)c1	39.5
Cc1ccccc1CN1CCCN(C(=O)c2ccn(C)c(=O)c2)CC1	-7.46
Cn1cnc(S(=O)(=O)N2C[C@H]3CN(Cc4ccccn4)C[C@H]3C2)c1	76.4
CN(C)S(=O)(=O)N1C[C@@H](OCc2cccnc2)[C@H]2OCCC[C@H]21	11.6
CSc1[nH]nc(NC(=O)c2ccncc2)c1C#N	48.8
COc1ccc(NC(=O)CCC(C)C)c(N2CCN(C(C)=O)CC2)n1	68.8
CC(C)CN1CCC(NC(C)c2ccccc2-n2cccn2)CC1 (stereo not given)	89.1
COc1ncccc1CNc1snc(Cl)c1C#N	54.3
CS(=O)(=O)NCC1CCCCN1C(=O)c1cccc(C(F)(F)F)c1 (stereo not given)	30.6
CN(CC(=O)N1CCN(CC(C)(C)O)CC1)c1ccc(Cl)cn1	25
COCCN1CCC(CN(Cc2ccncc2)C2CCCCC2)CC1	-32.1
O=C1CC(c2cccs2)Cc2nc(O)c(C(=O)N3CCCC3)cc21 (stereo not given)	-60.7
CC(C)(C)OC(=O)Cn1nc(C2CC2)cc(C(F)(F)F)c1=O	32
Cc1ccccc1C(C(=O)NCc1nc(-c2ncccn2)no1)N(C)C (stereo not given)	-24.9
CCC(CC)C(=O)NCC1(NC(C)c2ccccc2)CCOCC1 (stereo not given)	59.3
CC(C)N1CCCn2nc(C(=O)NCCc3ccccn3)cc2C1	57.2
CC(C)n1nnc(CC(=O)NCC2(c3ccccc3F)CCOCC2)n1	27.05
CC(C)N(C)Cc1nnc2n1CCN(CC1CC1)CC2	20.1
Cc1ccc(N2CCN(C(=O)[C@@H]3CCC(=O)N3)CC2=O)cc1	4.95
O=C1CC2(CCN(c3nncs3)C2)CN1c1cncnc1 (stereo not given)	15.4
Cn1cc(C(=O)NCc2cn3c(n2)CN(CC2CCCC2)CC3)cn1	-2.17
COc1cccc(NC(=O)Cn2cc(-c3ccccc3)ncc2=O)c1	28.2

Compound	INHIBITION [%]
C[C@@H]1CN(C2CCN(c3ccccc3F)CC2)CC[C@]1(C)O	7.31
COc1ccc2oc(C(C)NC(=O)NC3CCN(C)CC3)c(C)c2c1 (stereo not given)	2.4
Cc1cnc(CN(C)C2CCCN(Cc3noc(C4CC4)n3)C2)cn1 (stereo not given)	10
CC(C)N(C)Cc1ncn2c1CN(C(=O)C1CCCO1)CCC2 (stereo not given)	4.08
COCCNC(=O)NC1(c2ccccc2F)CC1	20
Cc1ccc(OCc2occc2C(=O)O)cc1	64.1
CCN(Cc1ccncc1)CC1(C)Cc2c(N)nc(N)nc2O1 (stereo not given)	14.27
Cc1ccnc(NC(=O)c2ccc(Br)o2)c1	-51.5
CC(C)N(C)Cc1cnc2n1CCN(C(=O)Cc1cccs1)C2C (stereo not given)	-18.5
COC(=O)c1ccc(N2CCN(C(=O)c3ccc(O)nc3)C(C)C2)cc1 (stereo not given)	2.97
O=C1CCC2(CCN(c3ncc(F)cn3)CC2)N1Cc1ccncc1	35.8
COCC(NC1CSCCSC1)c1ccnn1C (stereo not given)	31.2
Fc1cccc(CN2CCC[C@@H](Cn3nnc(-c4ccccn4)n3)C2)c1	40.1
COc1cccc(CN2CCc3nc(C(N)=O)sc3CC2)c1	2.41
CCCS(=O)(=O)NCC(C)c1ccc(F)c(F)c1 (stereo not given)	10
COCC1CC2(CCN(Cc3nccs3)CC2)CN1Cc1ccccn1 (stereo not given)	71.1
Cc1nn(CC(=O)n2cccn2)c(C)c1I	8.53
COc1ccccc1OC1CCN(C(=O)c2c[nH]c(=O)[nH]c2=O)CC1	-7.76
COc1cc(Br)c(CNC2CCCNC2=O)cc1OC (stereo not given)	36.5
CN(CCC(=O)N1CCc2sccc2C1)Cc1cnn(C)c1	19.2
COc1cccc(C(=O)N2CCN(C(=O)CCn3ccnc3)CC2)c1	55
COc1cc(N2CCC3(CC2)CN(S(C)(=O)=O)c2ccccc23)ncn1	46.4
